High-throughput results deposited in PubChem by NMMLSC.
In the library only some 1.2% were active in any assay of this set; here they are far more common.
RGS8-Gao reg – RGS8-Galphao binding modulators, primary screen, biochemical, multiplexed bead flow cytometry; actives 0.34% (n = 220,000); Guanine nucleotide-binding protein G(o) subunit alpha (Homo sapiens), P09471; actives lie on both sides; response (percent of control binding), % at 10 µM; in the data active = response below about 60% or above about 140%; inactive = in between;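 note: Galphao activated as the GDP aluminium fluoride complex binding bead-coupled RGS8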
RGS4-Gao reg – modulators of RGS4 binding to Galphao, primary screen, biochemical, multiplexed bead flow cytometry | Guanine nucleotide-binding protein G(o) subunit alpha (Homo sapiens), P09471 | actives lie on both sides | binding response (% of control), % at 10 µM | actives 0.33% (n = 220,000) | AID 1415, 2008; in the data active = binding response below about 49% or above about 150%; inactive = in between;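 note: fluorescent Galphao activated with aluminum fluoride binding bead-coupled RGS4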
GSH bead fluor – compound fluorescence on glutathione beads, profiling panel, artefact control, biophysical, 488/530 nm, flow cytometry; actives 0.25% (n = 190,000); fluorescence (KMESF) at 10 µM; GSH beads flow cytometry, compound fluorescence 488/530 nm; active compounds read high; in the data active = fluorescence above about 89;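 note: glutathione beads carrying GST-tagged Bcl family fusion proteins plus one bare bead set; values are compound well signal with DMSO vehicle wells as background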
RGS16-Gao HTS – modulators of RGS16 binding to Galphao, primary screen, biochemical, human proteins, multiplexed bead flow cytometry; bead-based flow cytometry RGS16-Galphao binding, fluorescence; actives lie on both sides; Regulator of G-protein signaling 16 (Homo sapiens) + Guanine nucleotide-binding protein …; binding response (% of control), % at 10 µM; AID 1441, 2008; actives 0.38% (n = 220,000);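 note: Galphao activated by GDP with aluminum fluoride before binding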
Target sequence (O15492 whole entry, looked up): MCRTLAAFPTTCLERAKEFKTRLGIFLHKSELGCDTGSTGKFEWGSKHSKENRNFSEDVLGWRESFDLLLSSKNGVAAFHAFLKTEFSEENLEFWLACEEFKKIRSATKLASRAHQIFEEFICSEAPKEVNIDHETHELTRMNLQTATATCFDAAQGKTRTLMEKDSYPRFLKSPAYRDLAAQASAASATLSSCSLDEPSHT
Target sequence (P09471 whole entry, looked up): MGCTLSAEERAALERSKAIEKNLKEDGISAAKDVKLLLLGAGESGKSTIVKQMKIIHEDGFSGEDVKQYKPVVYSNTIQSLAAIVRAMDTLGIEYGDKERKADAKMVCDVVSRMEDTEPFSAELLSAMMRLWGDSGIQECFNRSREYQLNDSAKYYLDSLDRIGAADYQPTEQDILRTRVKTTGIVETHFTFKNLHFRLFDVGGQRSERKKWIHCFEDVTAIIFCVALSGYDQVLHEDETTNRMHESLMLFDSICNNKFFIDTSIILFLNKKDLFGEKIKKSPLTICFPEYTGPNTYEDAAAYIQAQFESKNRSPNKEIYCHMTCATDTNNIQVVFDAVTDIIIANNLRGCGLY
RGS7-Gao reg – RGS7-Galphao binding modulators, primary screen, biochemical, multiplexed bead flow cytometry; Guanine nucleotide-binding protein G(o) subunit alpha (Homo sapiens), P09471; actives lie on both sides; binding response (% of control), % at 10 µM; actives 0.35% (n = 220,000); in the data active = binding response below about 49% or above about 150%; inconclusive = no clear call, values can overlap the other calls; inactive = in between;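 note: fluorescent Galphao held in activated GDP-AlF4 state binding bead-coupled RGS7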
Avidin fluor – green autofluorescence of compounds with avidin beads – biophysical, 488/530 nm, flow cytometry, artefact control, profiling panel. compound fluorescence 488/530 nm; active compounds read high. actives 0.38% (n = 220,000). fluorescence (KMESF) at 10 µM; in the data active = fluorescence above about 47
RGS4-Gao HTS – modulators of RGS–Galpha-o binding, primary screen, biochemical, multiplexed beads, flow cytometry, RGS4/7/8/16/19; shares compounds with RGS16-Gao HTS; multiplexed bead flow cytometry; RGS4–Galpha-o binding response, % at 10 µM; actives 99% (n = 1,600); AID 1504, 2009;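 note: fluorescently labeled Galpha-o bound to GDP with aluminium fluoride binding biotinylated RGS beads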
Avidin counter – disruption of biotin probe capture by avidin, counter-screen for RGS protein interaction modulators, biochemical, flow cytometry, bead-based; shares compounds with RGS16-Gao HTS; streptavidin beads, fluorescein-biotin binding; inhibition, % at 10 µM; 1,700 tested, under 10 active; AID 1783, 2009;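 active = inhibition above 50%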;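 note: median green fluorescence of gated singlet beads compared with DMSO control wells; 0% = DMSO wells and 100% = complete loss of bead fluorescence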
RGS8-Gao confirm – RGS8-Galphao binding modulators, confirmation, biochemical, multiplexed bead flow cytometry, single concentration; shares compounds with RGS16-Gao HTS; bead-based flow cytometry RGS8-Galphao binding, fluorescence; actives lie on both sides; binding response (% of control), % at 10 µM; actives 3% (n = 1,700); AID 1836, 2009; in the data active = binding response below about 72% or above about 130%; inactive = in between;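 note: Galphao activated as GDP AlF4 complex before binding bead RGS8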
RGS7-Gao confirm – RGS7-Galphao binding modulators, confirmation, biochemical, multiplexed bead flow cytometry, single concentration. actives 7.8% (n = 1,700). AID 1837, 2009. bead-based flow cytometry RGS7-Galphao binding; actives lie on both sides. shares compounds with RGS16-Gao HTS. response (percent of control binding), % at 10 µM; in the data active = response below about 75% or above about 130%; inactive = in between;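 note: fluorescent Galphao activated with GDP and aluminum fluoride binding bead-coupled RGS7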
RGS16-Gao conf – modulators of RGS16-Galphao protein binding, confirmation, biochemical, single concentration, multiplexed bead flow cytometry; shares compounds with RGS16-Gao HTS; bead-based flow cytometry; actives lie on both sides; response (% of control binding), % at 10 µM; actives 4% (n = 1,700); AID 1838, 2009; in the data active = response below about 74% or above about 130%; inactive = in between;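 note: Galphao activated as the GDP aluminium fluoride complex binding bead-coupled RGS16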
RGS4-Gao confirm – modulators of RGS4-Galphao protein binding, confirmation, biochemical, single concentration, multiplexed bead flow cytometry; binding response (% of control), % at 10 µM; actives 4% (n = 1,700); shares compounds with RGS16-Gao HTS; actives lie on both sides; AID 1840, 2009; in the data active = binding response below about 74% or above about 130%; inactive = in between
RGS19-Gao single – regulators of RGS19-Galphao binding, confirmation, biochemical, single point, multiplexed bead flow cytometry; shares compounds with RGS16-Gao HTS; bead-based flow cytometry RGS19-Galphao binding; actives lie on both sides; response (percent of control binding), % at 10 µM; actives 5% (n = 1,700); in the data active = response below about 50% or above about 160%; inactive = in between;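 note: 100% = no compound control and 0% = blank background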
Starred values were filed as active, the others as inactive; ? = inconclusive; · = no result shown; [ ] = dose if it differs, or a comment. Unless noted, the rule behind the calls is not given here.

SMILES	RGS8-Gao reg	RGS4-Gao reg	GSH bead fluor	RGS16-Gao HTS	RGS7-Gao reg	Avidin fluor	RGS4-Gao HTS	Avidin counter	RGS8-Gao confirm	RGS7-Gao confirm	RGS16-Gao conf	RGS4-Gao confirm	RGS19-Gao single
N#CC(C#N)=Cc1ccc(N2CCCC2)cc1	71	184*[activator]	20	150	668*[activator]	118*	·	1	102	103	103	104	86
CC(=O)N1N=C(c2c(O)n(C)c(=O)n(C)c2=O)CC1c1ccccc1 (centres undefined)	103	104	·	100	?	8	·	·	·	·	·	·	·
CN1C2CCC1/C(=C/c1ccccn1)C(=O)/C2=C\c1ccccn1	96	92	10	96	93	3	·	·	·	·	·	·	·
CC(=NCC1CCCO1)c1c(O)n(C)c(=O)n(C)c1=O (centres undefined)	54*	-9.3*	10	-18*	31*	7	·	-1	101	92	99	98	96
O=P(Oc1ccccc1)(Oc1ccccc1)C(Nc1ccccc1)c1ccccc1 (centres undefined)	53*	68	9	12	68	2	68*	0	100	99	103	100	98
O=C1NC(c2cccnc2)Nc2sc3c(c21)CCCC3 (centres undefined)	72	86	29	23*	94	4	86*	-3	101	98	100	99	94
CN(C)C(=O)Nc1cccc(OC(=O)N(C)C)c1	99	126	22	108	281*[activator]	178*	126*	0	98	99	101	101	101
N#CC1=C(N)Oc2c(c(=O)oc3ccccc23)C1c1ccc([N+](=O)[O-])o1 (centres undefined)	97	96	18	95	?	13	·	·	·	·	·	·	·
